Source: PubChem BioAssay
FBPA Giardia inh: inhibitors of Giardia lamblia fructose-1,6-bisphosphate aldolase. purified Giardia FBPA. A8B2U2. hit rate 0.71% among 290,000. AID 2451. Potency, µM (doses to about 59.6 µM), for inactives: at the top dose activity, negative = inhibition, actives largely listed as inhibitors; further: potency means the concentration at half of the fitted maximal effect; on the % scale 0 is the no-effect control and ±100 the full control effect; nearly all actives have a fitted effect of over 55% in size
Target sequence (A8B2U2 whole entry, looked up): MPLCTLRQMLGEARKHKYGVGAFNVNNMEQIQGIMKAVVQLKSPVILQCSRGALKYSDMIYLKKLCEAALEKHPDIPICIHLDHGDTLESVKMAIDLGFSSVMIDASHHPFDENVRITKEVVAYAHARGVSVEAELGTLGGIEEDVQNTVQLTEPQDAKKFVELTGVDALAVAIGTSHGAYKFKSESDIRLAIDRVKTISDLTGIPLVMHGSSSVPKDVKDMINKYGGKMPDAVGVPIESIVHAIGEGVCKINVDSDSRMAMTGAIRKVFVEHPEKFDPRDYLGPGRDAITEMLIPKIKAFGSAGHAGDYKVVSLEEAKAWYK
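40 nM FBPA preincubated 10 min at RT with compound (up to 57.5 uM final), then substrate plus GAPDH/TPI/NAD/arsenate coupling and diaphorase/resazurin added. Fluorescence read after 20 min at RT, 525/598 nm.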
CHX counter: affects cycloheximide protein synthesis inhibition readout, counter-screen | max response, % | hit rate 12% among 300,000 | cell reporter, cycloheximide protein synthesis inhibition counterscreen; in the data active means max response mostly above about 13%, no sharp cut-off; inactive means mostly below about 14%; further: read at 38.3 µM for the half of the compounds with a filed dose; 0% is about no effect
LmPK inhibitor: LmPK (Leishmania mexicana) enzyme inhibition. AID 1721. hit rate 0.37% among 290,000. Q27686. purified LmPK, Kinase-Glo ATP luminescence, 1 h. Potency, µM (doses to about 57.5 µM), without a hit: at the top dose activity change, negative = inhibition, usual class: inhibitors; further: potency means the concentration at half of the fitted maximal effect; on the % scale 0 is the no-effect control and ±100 the full control effect
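Kinase-Glo luminescence read after 1 h RT reaction of 0.1 nM LmPK with 0.5 mM PEP and 0.1 mM ADP. Activity scaled between uninhibited and enzyme-free controls.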
Tb PYK inh: inhibitors of Trypanosoma brucei pyruvate kinase | TbPYK enzyme, Kinase-Glo Plus ATP luminescence, 45 min | Potency, µM (highest dose often 76.8 µM), inactives show at the top dose activity, negative = inhibition, hits mostly inhibitors | hit rate 0.12% among 410,000 | AID 624173; further: potency means the concentration at half of the fitted maximal effect; on the % scale 0 is the no-effect control and ±100 the full control effect; nearly all actives have a fitted effect of over 50% in size
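ADP (130 uM final) triggers the TbPYK reaction after compound addition; incubation is 45 min at room temperature. Kinase-Glo Plus is then added and luminescence imaged. Normalized data are fitted to concentration-effect curves.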
Shiga inhibitor: Shiga toxin inhibition; Vero cells, Shiga toxin protein synthesis inhibition reporter; inhibition, % at 38.7 µM; hit rate 9.2% among 290,000; in the data active means inhibition mostly above about 28%, no sharp cut-off; inactive means mostly below about 43%; further: 0% is about no effect
Sm TGR block: blocks Schistosoma mansoni thioredoxin glutathione reductase; purified TGR, DTNB reduction, TNB absorbance 405 nm; Potency, µM (series often up to 114 µM), for the others: at the highest dose activity change, negative = inhibition, hits mostly inhibitors; hit rate 3% among 360,000; AID 485364; further: potency means the concentration at half of the fitted maximal effect; on the % scale 0 is the no-effect control and ±100 the full control effect; nearly all actives have a fitted effect of over 60% in size
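TGR 20 nM + NADPH 100 uM (dispensed conc.), cpd preinc 15 min RT; start with NADPH (500 uM addition) then DTNB (15 mM addition). Kinetic TNB absorbance, 405 nm filter. Four-parameter Hill fit across titration.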
* = called active by the depositor; [ ] = dose if it differs, or a comment. This excerpt belongs to a sample that is enriched for hits. Unless noted, the call rests on the fitted dose curve; in most records, active means well fitted curve in the direction sought with a large enough effect; inconclusive means small, poorly fitted or top-dose-only effect, or another doubt; inactive means no such curve, though single readings can be large; an effect the other way counts as inactive or inconclusive.

Screening COc1ccc(C(=O)Nc2ncc3c(n2)CC(C)CC3=O)cc1 (configuration not stated) returned FBPA Giardia inh -1%, CHX counter 19*, LmPK inhibitor -6%, Tb PYK inh -2%, Shiga inhibitor 24 and Sm TGR block -3%.
Screening COC(=O)c1cc(NC(=O)c2c(Cl)cnn2C)cc(C(=O)OC)c1 returned FBPA Giardia inh 3%, CHX counter -4, LmPK inhibitor 0%, Tb PYK inh 4%, Shiga inhibitor 10 and Sm TGR block -13%.
O=[N+]([O-])c1ccccc1OCc1nc(-c2cccs2)no1 was read as FBPA Giardia inh -7%, CHX counter 61*, LmPK inhibitor -13%, Tb PYK inh -1%, Shiga inhibitor 179* and Sm TGR block 0%.
COC(=O)C(Cc1cnc(Cl)s1)(C(=O)OC)c1ccc([N+](=O)[O-])cc1 was read as FBPA Giardia inh 0%, CHX counter -5, LmPK inhibitor 1%, Tb PYK inh -7%, Shiga inhibitor -45 and Sm TGR block -5%.
For Cc1ccc(C(=O)CSc2nnc(-c3ccccc3)n2-c2ccccc2)o1 the results were FBPA Giardia inh 6%, CHX counter -4, LmPK inhibitor -1%, Tb PYK inh -16%, Shiga inhibitor -2 and Sm TGR block 4%.
For CC(C)OCCCNC(=O)C(=O)Nc1c2c(nn1-c1ccccc1)CS(=O)(=O)C2 the results were Tb PYK inh 1% and Sm TGR block -1%.
For CN(C)S(=O)(=O)c1cccc(-c2nnc(-c3ccccc3)o2)c1 the results were FBPA Giardia inh 7%, CHX counter 44*, LmPK inhibitor -4%, Tb PYK inh 2%, Shiga inhibitor 73* and Sm TGR block 15%.
For Cc1ccc(-n2ncc3c(NCCC4=CCCCC4)ncnc32)cc1 the results were Tb PYK inh 3% and Sm TGR block 1%.
`Cc1ccc(CSc2nc3cccnc3n2Cc2nc(-c3ccccc3F)oc2C)cc1` gave Tb PYK inh -3% and Sm TGR block 0%.
Screening O=C1CCCN=C(Nc2ccc(F)c(Cl)c2)S1 returned FBPA Giardia inh 1%, CHX counter 12, LmPK inhibitor -7%, Tb PYK inh -9%, Shiga inhibitor 54* and Sm TGR block 4%.
CN(C)CCCN1C(=O)C(O)=C(C(=O)c2cc3ccccc3o2)C1c1ccccc1 (configuration not stated) was read as FBPA Giardia inh inconclusive, CHX counter -1, LmPK inhibitor 4%, Tb PYK inh 3%, Shiga inhibitor 13 and Sm TGR block -29%.
`Cc1nc(/C=C/c2ccccc2)[nH]c(=O)c1-c1ccccc1` gave FBPA Giardia inh 2%, CHX counter 33*, LmPK inhibitor 1%, Tb PYK inh 0%, Shiga inhibitor 94* and Sm TGR block -11%.
`Cc1ccc(OCCSc2nc3ccccc3n2CC(=O)N2CCCCC2)c(C)c1` gave Tb PYK inh -10% and Sm TGR block 21%.
`Cc1ccn2c(C(=O)c3ccc(Cl)cc3)cnc2c1` gave FBPA Giardia inh 0%, CHX counter 51*, LmPK inhibitor -13%, Tb PYK inh -3%, Shiga inhibitor 91* and Sm TGR block -14%.
For O=C(COC(=O)C1CCN(S(=O)(=O)c2cccs2)CC1)Nc1ccc(F)cc1F the results were FBPA Giardia inh 8%, CHX counter 2, LmPK inhibitor 5%, Tb PYK inh -4%, Shiga inhibitor 38 and Sm TGR block 3%.
Cc1ccc(-c2nc(CS(=O)(=O)CC(=O)NC3CCCCCC3)c(C)o2)cc1 was read as FBPA Giardia inh 12%, CHX counter 8, LmPK inhibitor 2%, Tb PYK inh -1%, Shiga inhibitor -3 and Sm TGR block 25µM*.
Screening FC(F)(F)c1ccccc1-c1cncnc1NCc1cccs1 returned FBPA Giardia inh 11%.
CCOC(=O)c1c(/N=C/N(C)C)sc2c1CCC2 was read as FBPA Giardia inh -15%, CHX counter -1, LmPK inhibitor 1%, Tb PYK inh -13%, Shiga inhibitor -7 and Sm TGR block -19%.
`O=C(O)Cn1nnc2ccccc21` gave FBPA Giardia inh 2%, CHX counter -1, LmPK inhibitor -8%, Tb PYK inh 9%, Shiga inhibitor 28 and Sm TGR block 3%.
Screening O=C(Nc1ccc2c(c1)OCCO2)C1CCCN(S(=O)(=O)c2cccc3nsnc23)C1 (configuration not stated) returned FBPA Giardia inh -4%, CHX counter 24*, LmPK inhibitor -2%, Tb PYK inh 0%, Shiga inhibitor 39 and Sm TGR block -26%.
Cc1ccc2oc(Nc3nc(C)cc(C)n3)nc2c1 was read as FBPA Giardia inh -19%, CHX counter 11*, LmPK inhibitor -3%, Tb PYK inh -3%, Shiga inhibitor 31 and Sm TGR block 7%.
`ClC(Cl)c1nnc(-c2ccccc2)c(-c2c[nH]c3ccccc23)n1` gave FBPA Giardia inh -6%, CHX counter 12, LmPK inhibitor -2%, Tb PYK inh -8%, Shiga inhibitor active and Sm TGR block -13%.
For COc1ccc(-c2cc3nc4n(c(=O)c3s2)CCCCC4)cc1 the results were FBPA Giardia inh -8%, CHX counter 49*, LmPK inhibitor 5%, Tb PYK inh 2%, Shiga inhibitor 78* and Sm TGR block 8%.
For COc1cc(C)ccc1OCc1cc(C(=O)NCCN2CCOCC2)no1 the results were FBPA Giardia inh -6%, CHX counter 67*, LmPK inhibitor 4%, Tb PYK inh -4%, Shiga inhibitor 76* and Sm TGR block -23%.
`O=C(N/N=C/c1cccc(F)c1)c1ccc(Cl)cc1` gave FBPA Giardia inh 0%, CHX counter 44*, LmPK inhibitor -1%, Tb PYK inh -4%, Shiga inhibitor 119* and Sm TGR block -10%.
`COc1ccc(C(=O)Nc2nc3c(s2)Cc2c(Br)ccc(OC)c2-3)cc1OC` gave Tb PYK inh -1% and Sm TGR block -18%.
COc1ccc(CNc2nc(-c3ccccc3OC)nc3ccccc23)c(OC)c1 was read as FBPA Giardia inh 1%.
`Nc1ccc2oc(-c3cc(Br)ccc3Cl)nc2c1` gave FBPA Giardia inh -1%, CHX counter -4, LmPK inhibitor 6%, Tb PYK inh 1%, Shiga inhibitor 4 and Sm TGR block -26%.
